The values that follow come from PubChem BioAssay AID1942 (Johns Hopkins Ion Channel Center, 2009).

SMILES strings stand for the structures. The whole screen tested about 2,400 compounds, of which about 580 (24%) were called active.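 The calls were made as follows: active = activity change at or above the mean plus 3 SD of buffer wells without dofetilide, per plate; inactive = the rest.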 Only a sample is shown.

The target of this assay is Potassium voltage-gated channel subfamily KQT member 2 (Rattus norvegicus) (UniProt O88943). The assay can be described thus: KCNQ2 potentiation in CHO cells – cell-based, FluxOR thallium flux, counter-screen for hERG block protector project, confirmation (AID 1942).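 Also: normalized value minus buffer-control mean plus three SD of buffer wells.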 The following applies: FluxOR thallium flux fluorescence, at 10 µM, hits give high values.
Potassium voltage-gated channel subfamily KQT member 2 (Rattus norvegicus), sequence (O88943 whole entry, looked up): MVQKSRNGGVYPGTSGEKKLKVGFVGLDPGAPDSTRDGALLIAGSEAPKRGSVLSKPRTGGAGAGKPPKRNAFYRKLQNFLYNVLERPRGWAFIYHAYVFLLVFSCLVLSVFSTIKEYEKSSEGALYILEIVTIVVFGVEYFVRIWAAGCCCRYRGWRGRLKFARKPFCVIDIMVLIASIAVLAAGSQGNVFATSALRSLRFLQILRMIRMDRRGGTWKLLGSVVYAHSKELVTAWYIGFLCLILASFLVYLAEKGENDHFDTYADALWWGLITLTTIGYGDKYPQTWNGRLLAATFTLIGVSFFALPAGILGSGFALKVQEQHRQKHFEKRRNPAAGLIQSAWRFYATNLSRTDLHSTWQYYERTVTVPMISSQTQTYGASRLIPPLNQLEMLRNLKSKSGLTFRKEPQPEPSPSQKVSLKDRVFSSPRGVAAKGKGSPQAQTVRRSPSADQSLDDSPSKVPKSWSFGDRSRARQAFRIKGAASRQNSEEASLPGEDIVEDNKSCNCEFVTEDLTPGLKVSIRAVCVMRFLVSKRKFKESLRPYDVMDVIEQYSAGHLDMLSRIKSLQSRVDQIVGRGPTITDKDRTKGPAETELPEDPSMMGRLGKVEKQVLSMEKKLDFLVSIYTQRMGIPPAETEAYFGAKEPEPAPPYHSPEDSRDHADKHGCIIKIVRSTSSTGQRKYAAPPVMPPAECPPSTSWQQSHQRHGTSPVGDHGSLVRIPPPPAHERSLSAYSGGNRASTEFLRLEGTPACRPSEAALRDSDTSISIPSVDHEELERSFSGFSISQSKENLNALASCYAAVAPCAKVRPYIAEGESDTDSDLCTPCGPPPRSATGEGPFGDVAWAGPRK
With `CC(Oc1ccc(Cl)cc1Cl)C(=O)Nc1cccnc1` (stereo unspecified), the activity change, less the hit threshold was -25.1% (inactive).

For the molecule `CN1CCN(C(=S)NC(=O)c2ccc(C(C)(C)C)cc2)CC1`, the activity change, less the hit threshold was -16.2% (inactive).

Regarding `O=C(NC(=S)Nc1ccccc1)c1csnn1`, the activity change, less the hit threshold was 81.6% (active).

For the molecule `CCC(NS(=O)(=O)c1cn(C)nc1C)c1ccccc1` (stereo unspecified), the activity change, less the hit threshold is -7.9% (inactive).

Turning to `COc1cc(C2NC(=O)NC(O)(C(F)(F)F)C2C(C)=O)cc(OC)c1OC` (stereo unspecified), the activity change, less the hit threshold was -20.3% (inactive).

Consider `CCC(C)Sc1nc2c([nH]c3ccccc32)c(=O)n1C` (stereo unspecified), for which the activity change, less the hit threshold was -19.6% (inactive).

Regarding `Cc1cc(OCCN2CCCCCC2)ccc1[N+](=O)[O-]`, the activity change, less the hit threshold is -19.9% (inactive).

Regarding `COc1ccc(-n2cnc3ccccc3c2=O)c([N+](=O)[O-])c1`, the activity change, less the hit threshold is -12.6% (inactive).

Take `COC(=O)Sc1nnc(-c2ccc(Br)cc2)o1`: the activity change, less the hit threshold is -1.8% (inactive).

For `COc1cc(NC(=O)CSc2ncnc3sc4c(c23)CCC(C)C4)c(C(=O)O)cc1OC` (stereo unspecified), the activity change, less the hit threshold was 89.6% (active).

Consider `CC(Oc1ccccc1F)C(=O)NC1CCS(=O)(=O)C1` (stereo unspecified), for which the activity change, less the hit threshold was -17.8% (inactive).

As for `CC(=O)c1ccc2c(c1)OCCOCCOCCO2`, the activity change, less the hit threshold was -20.1% (inactive).

As for `CCc1cc2c(=O)n(CCC(C)C)c(=S)[nH]c2s1`, the activity change, less the hit threshold was 54% (active).

For the molecule `CC(C)(C)c1ccc(/C=N/NC(=S)Nc2cccnc2)cc1`, the activity change, less the hit threshold was -14% (inactive).

For the molecule `CSC(=S)N/N=C/c1ccc(Br)cc1`, the activity change, less the hit threshold was -6.8% (inactive).

On to `CCOC(=O)c1sc2ncnc(NCc3ccco3)c2c1C`, for which the activity change, less the hit threshold was 51.8% (active).

On to `Cc1ccc(Cl)cc1NC(=S)N/N=C/c1cccc2ccccc12`, for which the activity change, less the hit threshold was -24.4% (inactive).

As to `O=C(O)CN1C(=O)c2ccc(Oc3ccc4c(c3)C(=O)N(CC(=O)O)C4=O)cc2C1=O`, the activity change, less the hit threshold was -11.1% (inactive).

As for `CCN(CC)C(=S)NC(=O)c1ccc(OC)c(Br)c1`, the activity change, less the hit threshold is -11% (inactive).

For the molecule `C=Cc1ccc(Cn2c(=O)n(CCCOC)c(=O)c3sccc32)cc1`, the activity change, less the hit threshold is -28.9% (inactive).

With `Cc1ccc2cc(CCNC(=O)C(=O)c3c(C)[nH]c4ccccc34)c(=O)[nH]c2c1`, the activity change, less the hit threshold was -20.7% (inactive).

For the molecule `O=C(NC(=S)NCc1ccccc1)c1cccs1`, the activity change, less the hit threshold is 5.6% (active).

Turning to `Cc1cc(C)cc(-n2c(C)cc(/C=N/NC(=O)CN(c3c(C)cccc3C)S(C)(=O)=O)c2C)c1`, the activity change, less the hit threshold is -19.4% (inactive).

As for `CCC1SC2=NC(C)=C(C(=O)OC)C(c3ccc(C(=O)OC)cc3)N2C1=O` (stereo unspecified), the activity change, less the hit threshold is -10.7% (inactive).

Turning to `Cc1ccc(C(=O)NNc2cc(N3CCCC3)nc(N3CCCC3)n2)cc1`, the activity change, less the hit threshold was 16.1% (active).

As for `COc1ccccc1NC(=O)Cc1nnc(SCC(=O)Nc2nccs2)n1C`, the activity change, less the hit threshold was -13.3% (inactive).

With `CCOC(=O)c1sc2ncnc(NCC(c3cccs3)N(C)C)c2c1C` (stereo unspecified), the activity change, less the hit threshold was 39.2% (active).

With `COc1ccccc1CC(=O)Nc1ccc(OC)c(OC)c1`, the activity change, less the hit threshold is -12.4% (inactive).

For `CCc1ccccc1NC(=O)CC1CS(=O)(=O)CC1CC(=O)Nc1ccccc1CC` (stereo unspecified), the activity change, less the hit threshold is -17% (inactive).

Take `COc1cccc(/C=N/n2c(SC)nnc2-c2ccccc2)c1O`: the activity change, less the hit threshold was 2.8% (active).

Consider `COc1cccc(C(=O)CC(=O)C(=O)Nc2ccc(C)cc2Cl)c1`, for which the activity change, less the hit threshold is 10.8% (active).

With `O=C(O)C/C(=C\c1cc(Br)cs1)c1nc2ccccc2o1`, the activity change, less the hit threshold is -8.4% (inactive).

Regarding `Cc1cc(OCc2ccc(C(=O)Nc3ccc(C(=O)O)cc3)o2)ccc1Cl`, the activity change, less the hit threshold is -15.9% (inactive).

For `CC1CCC(N2CCN(C(=O)c3ccccc3F)CC2)CC1` (stereo unspecified), the activity change, less the hit threshold is -9.6% (inactive).

Consider `O=C(c1cncc(Br)c1)N1CCc2ccccc2C1`, for which the activity change, less the hit threshold was -24.3% (inactive).

As to `Cc1ccc(-c2csc(=S)[nH]2)cc1`, the activity change, less the hit threshold is 83.7% (active).

Regarding `CCOc1ccc2nc(/N=C/c3c(C)[nH]n(-c4ccccc4)c3=O)sc2c1`, the activity change, less the hit threshold was 109% (active).

As for `O=C(c1csc(Nc2ccccc2Cl)n1)N1CCCC1`, the activity change, less the hit threshold is -14.5% (inactive).

For the molecule `CO/N=C(\CCC(=O)O)c1cccs1`, the activity change, less the hit threshold was -9.3% (inactive).

Regarding `COc1ccccc1Nc1nnc(SCC(=O)Nc2nc(-c3ccc(F)cc3)cs2)s1`, the activity change, less the hit threshold is -22.3% (inactive).

For the molecule `O=C(COc1ccc2ccccc2c1Br)Nc1cccnc1`, the activity change, less the hit threshold is -22.1% (inactive).

As to `CCc1cccc(C)c1NC(=O)C1=C(C(=O)O)CCCC1`, the activity change, less the hit threshold is -15.9% (inactive).

Regarding `COc1cc(/C=C2/C(=O)NN(c3ccc(Cl)c(Cl)c3)C2=O)cc([N+](=O)[O-])c1O`, the activity change, less the hit threshold is -18.7% (inactive).

As for `CC1CCC(n2c(=S)[nH]c3ccccc3c2=O)CC1` (stereo unspecified), the activity change, less the hit threshold was 47.8% (active).

As for `COc1ccc(-c2cn3nc(SCC(=O)NC4CCCCC4)ccc3n2)cc1`, the activity change, less the hit threshold was -7.9% (inactive).

For `O=C(CCN1C(=O)/C(=C\C=C\c2ccccc2)SC1=S)Nc1ccc(C(=O)O)cc1`, the activity change, less the hit threshold is -12.3% (inactive).

As to `CCCOc1ccc(-c2c(C(=O)N/N=C/c3ccccc3OCC)nnn2-c2nonc2N)cc1`, the activity change, less the hit threshold was -19.7% (inactive).

For the molecule `COc1ccc(CNC(=O)C2CCCN2)cc1OC` (stereo unspecified), the activity change, less the hit threshold is -26.1% (inactive).

As for `C=CCNC(=O)c1onc(CSc2ccc(OC)cc2)c1C(=O)O`, the activity change, less the hit threshold is -16.5% (inactive).

With `O=c1[nH]c(=O)n(CCc2ccc(F)cc2)c(O)c1C=NCc1ccc2c(c1)OCO2`, the activity change, less the hit threshold was -22.5% (inactive).

`Cc1ccc(NC(=O)CSc2nnc(-c3cccnc3)n2-c2ccc(C)cc2)cc1`: the activity change, less the hit threshold is -17.2% (inactive).

On to `Cc1csc(NC(=O)c2cn3ccccc3n2)n1`, for which the activity change, less the hit threshold is -15.1% (inactive).

`CC(=O)NC1C(Oc2ccccc2C)OC(CO)C(O)C1O` (stereo unspecified): the activity change, less the hit threshold is -8.8% (inactive).

`CC(/C=C1\SC(=S)N(NS(=O)(=O)c2ccc(C)cc2)C1=O)=C\c1ccccc1`: the activity change, less the hit threshold is 8.8% (active).

As for `O=C(CN1C(=O)S/C(=C\c2cc(Cl)c(O)c(Cl)c2)C1=O)Nc1ccccc1`, the activity change, less the hit threshold was -30.2% (inactive).

For `COc1ccc(NC(=O)c2ccccc2SC)cc1OC`, the activity change, less the hit threshold was -19.4% (inactive).

As to `CCCOc1ccc(CN(CCC#N)C(=S)NC(=O)c2ccccc2)cc1`, the activity change, less the hit threshold was 7.3% (active).

Take `COC(=O)c1ccc(Oc2ccc(S(=O)(=O)N3CCCCC3)cc2N)cc1`: the activity change, less the hit threshold is -21% (inactive).

`N#Cc1cccc(NC(=O)c2nc(-c3ccccc3)n(-c3ccccc3)n2)c1`: the activity change, less the hit threshold was -22.3% (inactive).

Take `O=C(NC(=S)N1CCc2ccccc21)c1ccccc1Br`: the activity change, less the hit threshold is 105% (active).

`N/C(=N\OCc1ccccc1)c1nonc1N`: the activity change, less the hit threshold is -14.5% (inactive).
